Measurements as given in PubChem BioAssay.
Activity calls are given as the source filed them. Unless noted, no rule for the calls is given here.

Legend:
[1] = resazurin metabolic signal in HepG2 cells – cell-based, resazurin fluorescence, 24 h, PK04 Diversity Set, profiling panel (AID 1172); settings: HepG2 viability, higher = more signal
[2] = budding yeast growth changes without added modifier – OD600, strain BY4716, 24 h, basal condition, primary screen (AID 1173); settings: S. cerevisiae BY4716 growth, OD600, 24 h; higher = more signal, called active from +8 up or from −8 down
[3] = viability profiling in MM1S myeloma cells – cell-based, resazurin fluorescence, basal, 24 h, PK04 Diversity Set, profiling panel (AID 1174); settings: higher = more signal, called active from +8 up or from −8 down;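 also: MM1S multiple myeloma cell line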
[4] = target: Dihydroorotate dehydrogenase (quinone), mitochondrial (Plasmodium falciparum (isolate 3D7)) (UniProt Q08210); experiment: inhibition of P. falciparum DHODH – biochemical, C-terminal His tag, absorbance 600 nm, primary screen (AID 1175); settings: PfDHODH enzyme, DCIP absorbance 600 nm; higher = more signal, called active from +8 up or from −8 down;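 also: recombinant parasite enzyme with a five histidine tag at its C terminus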
Sequence of Dihydroorotate dehydrogenase (quinone), mitochondrial (Plasmodium falciparum (isolate 3D7)) (Q08210 whole entry, looked up): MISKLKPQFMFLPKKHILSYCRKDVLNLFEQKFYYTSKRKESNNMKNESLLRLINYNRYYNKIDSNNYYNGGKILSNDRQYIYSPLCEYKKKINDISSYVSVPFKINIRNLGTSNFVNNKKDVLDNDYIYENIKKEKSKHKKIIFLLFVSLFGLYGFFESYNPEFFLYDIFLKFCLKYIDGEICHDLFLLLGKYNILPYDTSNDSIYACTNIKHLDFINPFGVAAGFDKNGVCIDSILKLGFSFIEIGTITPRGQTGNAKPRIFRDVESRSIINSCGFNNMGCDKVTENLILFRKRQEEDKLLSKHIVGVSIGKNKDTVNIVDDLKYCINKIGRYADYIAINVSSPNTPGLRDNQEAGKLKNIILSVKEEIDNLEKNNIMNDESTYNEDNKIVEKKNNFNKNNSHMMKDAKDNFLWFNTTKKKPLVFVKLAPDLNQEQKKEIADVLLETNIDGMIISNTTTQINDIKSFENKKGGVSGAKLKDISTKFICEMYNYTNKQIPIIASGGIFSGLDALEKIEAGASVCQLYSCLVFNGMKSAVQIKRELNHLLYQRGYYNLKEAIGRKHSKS

[5] = inhibition of PAO1 biofilm formation – strain PAO1, LB-PBS medium, absorbance 600 nm, primary screen (AID 1176); settings: P. aeruginosa PAO1 growth/biofilm, A600, 12 h; higher = more signal
[6] = growth modulation of vineyard yeast isolate – strain RM11-1a, OD600, basal, 24 h, primary screen (AID 1177);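 also: cultures grown under basal conditions with no added stressor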; settings: S. cerevisiae RM11-1a growth, OD600, 24 h; higher = more signal, called active from +8 up or from −8 down
[7] = growth of efflux-deficient E. coli DRC39 – strain DRC39, OD650, 24 h, E. coli filamentation inducers, primary screen (AID 1178);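 also: growth measured as culture turbidity by optical density at 650 nm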; settings: E. coli DRC39 acrAB, higher = more signal, called active from +8 up or from −8 down
[8] = growth of efflux-deficient E. coli DRC39 – strain DRC39, OD650, 48 h, E. coli filamentation inducers, primary screen (AID 1179);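 also: screen aims at cell division blockers that make cells filament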; settings: E. coli DRC39 delta-acrAB growth, higher = more signal, called active from +8 up or from −8 down
[9] = viability profiling in RPMI8226 myeloma cells – cell-based, resazurin fluorescence, basal, 24 h, PK04 Diversity Set, profiling panel (AID 1180); settings: higher = more signal;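 also: RPMI8826 multiple myeloma cell line at 5000 cells per well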
[10] = target: E3 ubiquitin-protein ligase XIAP (Homo sapiens) (UniProt P98170); experiment: small molecules binding XIAP protein – biophysical, small-molecule microarray, fluorescence 635 nm, primary screen (AID 1181); settings: higher = more signal;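 also: score merges 667 nm emission and signal to noise over triplicate slides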
Sequence of E3 ubiquitin-protein ligase XIAP (Homo sapiens) (P98170 whole entry, looked up, the tested form may be a part): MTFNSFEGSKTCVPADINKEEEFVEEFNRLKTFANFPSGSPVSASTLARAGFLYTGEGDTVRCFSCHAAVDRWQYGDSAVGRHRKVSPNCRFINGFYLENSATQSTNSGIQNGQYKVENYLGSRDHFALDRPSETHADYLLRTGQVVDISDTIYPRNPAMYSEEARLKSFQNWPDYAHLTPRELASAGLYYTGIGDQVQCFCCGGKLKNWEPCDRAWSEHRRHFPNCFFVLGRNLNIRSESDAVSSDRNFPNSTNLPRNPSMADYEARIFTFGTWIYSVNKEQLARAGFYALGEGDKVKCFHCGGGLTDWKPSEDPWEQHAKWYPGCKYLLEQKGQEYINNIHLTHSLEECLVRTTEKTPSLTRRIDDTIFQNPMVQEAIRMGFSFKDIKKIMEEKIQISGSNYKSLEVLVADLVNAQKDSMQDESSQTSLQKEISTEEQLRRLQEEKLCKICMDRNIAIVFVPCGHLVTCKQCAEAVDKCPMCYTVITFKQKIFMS

[11] = test system: XIP peptide (Xip251-270) binding; experiment: XIP fragment 251-270 binding compounds – biochemical, small-molecule microarray, fluorescence 635/667 nm, 0.1 µg/mL protein, primary screen (AID 1182); settings: fluorescent protein binding, 635 nm, higher = more signal, called active from +8 up or from −8 down
XIP peptide (Xip251-270) = experiment: compounds binding XIP fragment 251-270 – biochemical, small-molecule microarray, fluorescence 635/667 nm, 0.5 µg/mL protein, primary screen (AID 1183); settings: fluorescence 635 nm, higher = more signal
[12] = blood-stage malaria parasite viability loss – strain 3D7, DAPI fluorescence, 100 nL, primary screen (AID 1184);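 also: parasites grown inside human red blood cells in medium with human serum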; settings: P. falciparum 3D7 growth, 3 d, higher = more signal
[13] = target: Homeobox protein Hox-A13 (Mus musculus) (UniProt Q62424); experiment: disruptors of Hoxa13 oligonucleotide interaction – biochemical, fluorescence polarization, labeled oligonucleotide, primary screen (AID 1185); settings: Hoxa13:DNA binding, 15 min, higher = more signal, called active from +8 up or from −8 down
Sequence of Homeobox protein Hox-A13 (Mus musculus) (Q62424 whole entry, looked up): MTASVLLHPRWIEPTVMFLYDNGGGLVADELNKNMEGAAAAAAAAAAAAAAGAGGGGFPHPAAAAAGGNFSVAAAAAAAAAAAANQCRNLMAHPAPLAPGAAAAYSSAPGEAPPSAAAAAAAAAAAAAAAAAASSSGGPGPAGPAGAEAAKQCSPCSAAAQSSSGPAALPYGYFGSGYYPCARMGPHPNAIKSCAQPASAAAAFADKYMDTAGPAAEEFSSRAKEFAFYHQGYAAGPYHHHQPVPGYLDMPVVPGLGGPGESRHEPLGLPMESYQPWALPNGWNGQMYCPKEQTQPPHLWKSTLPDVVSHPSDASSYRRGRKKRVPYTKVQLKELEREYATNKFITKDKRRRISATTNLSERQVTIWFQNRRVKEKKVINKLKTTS

[14] = blockers of DNA damage checkpoint Chk1 activation – imaging, HeLa, hydroxyurea, phospho-Chk1 antibody, percent positive cells, primary screen (AID 1186); settings: hydroxyurea-induced phospho-Chk1 immunofluorescence imaging, higher = more signal
[15] = blockers of DNA damage checkpoint Chk1 activation – imaging, HeLa, hydroxyurea, phospho-Chk1 nuclear intensity, primary screen (AID 1187); settings: hydroxyurea-induced phospho-Chk1 immunofluorescence imaging, higher = more signal

SMILES | z-score [1] | z-score [2] | z-score [3] | composite z-score [4] | z-score [5] | z-score [6] | z-score [7] | z-score [8] | z-score [9] | composite z-score [10] | composite z-score [11] | composite z-score (XIP peptide (Xip251-270)) | z-score [12] | z-score [13] | z-score [14] | z-score [15]
CC(C)NC(=O)[C@@]1(Cc2ccccc2I)c2ccccc2C(=O)N(Cc2ccccc2)[C@H]1c1ccc(CO)cc1 | 0.255 | -0.659 (inactive) | -0.329 (inactive) | 0.799 (inactive) | 0.972 (inactive) | -0.0378 (inactive) | -0.24 (inactive) | -0.324 (inactive) | -0.211 | -0.0023 | 0.257 (inactive) | 0.784 | -1.22 | -4.87 (inactive) | -0.303 (inactive) | -0.346 (inactive)
O=C1N(CCS(=O)(=O)c2ccccc2)c2ccccc2C[C@@]12COC(c1ccc(OCCCO)cc1)=N2 | -0.73 | 1.3 (inactive) | -0.756 (inactive) | 0.558 (inactive) | 0.603 (inactive) | 1.31 (inactive) | -0.0526 (inactive) | -0.726 (inactive) | -0.816 | 0.262 | 2.06 (inactive) | 0.861 | -1.39 | -4.69 (inactive) | -0.0621 (inactive) | -0.223 (inactive)
O=C1C[C@]2(c3ccc([N+](=O)[O-])cc3)C(=O)N(CC(F)(F)F)c3cc(CO)ccc3[C@H]2N1CC12CC3CC(CC(C3)C1)C2 | 0.961 | 0.695 (inactive) | -1.2 (inactive) | -3.73 (inactive) | 0.503 (inactive) | -0.319 (inactive) | 0.973 (inactive) | 0.672 (inactive) | -0.157 | -0.222 | 0.2 (inactive) | 0.822 | 0.0278 | 0.2 (inactive) | -0.151 (inactive) | -0.382 (inactive)
COCC(=C=CC[C@H](O)c1ccc(OCCO)cc1)C[C@H](O)c1cc(Cl)cc(Cl)c1O | 0.751 | -18 (active) | 0.668 (inactive) | -4.37 (inactive) | 0.354 (inactive) | -22.1 (active) | 1.43 (inactive) | 1.27 (inactive) | 0.708 | 0.0724 | 0.423 (inactive) | 0.161 | -1.55 | -4.13 (inactive) | -0.559 (inactive) | 0.56 (inactive)
O=C1OCCC=C[C@H]2OC34C=CCN(Cc5ccccc5)C(=O)[C@H]3N(CCCCCCO)C(=O)[C@@H]4C12 (stereo partly drawn) | 1.83 | 0.0187 (inactive) | 0.654 (inactive) | 0.261 (inactive) | -0.208 (inactive) | 0.589 (inactive) | 0.759 (inactive) | 0.653 (inactive) | 0.183 | -0.0918 | -0.271 (inactive) | 0.8 | 0.0921 | -4.32 (inactive) | 0.249 (inactive) | 0.489 (inactive)
COC(=O)[C@@]1(Cc2ccccc2N=[N+]=[N-])COC(c2ccc(OCCCO)cc2)=N1 | -0.799 | -10.7 (active) | -1.43 (inactive) | 0.215 (inactive) | 0.907 (inactive) | 1.42 (inactive) | -0.993 (inactive) | -1.46 (inactive) | -0.496 | 0.0593 | 1.25 (inactive) | 0.66 | -0.82 | -5.06 (inactive) | 0.428 (inactive) | 0.135 (inactive)
C=CC(COC(C)=O)NS(=O)(=O)c1ccc(Br)cc1 (stereo not drawn) | -0.233 | -2.68 (inactive) | 0.364 (inactive) | -0.287 (inactive) | 0.212 (inactive) | -0.406 (inactive) | -0.909 (inactive) | -1.05 (inactive) | 0.404 | -0.338 | 0.264 (inactive) | 0.231 | 1.95 | -0.546 (inactive) | 0.363 (inactive) | 0.253 (inactive)
O=C(CS)NCCCCCCNC(=O)[C@@H]1C[C@@H]2C(=O)N3CCC[C@H]3C(=O)N2[C@@H]1c1ccc(O)cc1 | -0.564 | 0.784 (inactive) | 0.357 (inactive) | 0.586 (inactive) | -0.158 (inactive) | 1.24 (inactive) | -0.0727 (inactive) | -0.313 (inactive) | -0.449 | 0.0153 | 0.689 (inactive) | 0.422 | 0.331 | -3.65 (inactive) | -0.0018 (inactive) | 0.499 (inactive)
COCCOC(=O)N1C(=O)[C@@]2(c3cc(C#CCCO)ccc31)[C@H](c1ccccc1OCCO)N1[C@H](c3ccccc3)[C@H](c3ccccc3)OC(=O)[C@H]1[C@@H]2C(=O)N1CCN(c2ncccn2)CC1 | -0.0071 | 1.42 (inactive) | -0.285 (inactive) | -0.465 (inactive) | 1.6 (inactive) | 2.18 (inactive) | -0.0933 (inactive) | -0.27 (inactive) | -0.803 | -0.0304 | 0.377 (inactive) | 0.783 | -1.89 | -1.16 (inactive) | -0.0825 (inactive) | -0.157 (inactive)
O=C1OCC=C[C@H]2OC34C=CCN(c5ccc(Cl)cc5)C(=O)[C@H]3N(CCCCCCO)C(=O)[C@@H]4[C@@H]12 (stereo partly drawn) | 0.82 | -0.69 (inactive) | 0.975 (inactive) | -1.47 (inactive) | -0.497 (inactive) | -0.146 (inactive) | 0.571 (inactive) | 0.916 (inactive) | 1.01 | -0.138 | -0.513 (inactive) | -1.03 | -0.358 | -4.21 (inactive) | -0.181 (inactive) | -0.0007 (inactive)
CCOC(=O)C1=C[C@@H](C(C)C)N(S(=O)(=O)c2ccc(C)cc2)[C@H]1c1ccc(C(C)C)cc1 | 0.346 | 1.05 (inactive) | 0.52 (inactive) | -1.11 (inactive) | -0.281 (inactive) | 0.55 (inactive) | -0.558 (inactive) | 0.399 (inactive) | 0.548 | -0.192 | 0.306 (inactive) | -0.109 | -1.46 | -0.549 (inactive) | 0.25 (inactive) | 0.478 (inactive)
[N-]=[N+]=Nc1ccccc1C[C@]1(C(=O)NCCN2CCOCC2)N=C(c2ccc(OCCCO)cc2)O[C@H]1c1ccccc1 | 0.224 | -3.1 (inactive) | -0.359 (inactive) | -0.0351 (inactive) | 0.565 (inactive) | -0.52 (inactive) | 0.148 (inactive) | -0.338 (inactive) | -0.554 | 0.0679 | 0.533 (inactive) | 0.902 | -2.37 | -5.89 (inactive) | 0.184 (inactive) | 0.535 (inactive)
COc1ccc(C(=O)Nc2cccc(CN3C(=O)[C@@]4(O[C@@H](CCn5cc(CCO)nn5)[C@H]([Si](C)(C)c5ccc(OC)cc5)[C@H]4C)c4ccccc43)c2)cc1 | -5.75 | -6.12 (inactive) | -9.07 (active) | 1.42 (inactive) | 0.769 (inactive) | 3.1 (inactive) | 1.7 (inactive) | 0.633 (inactive) | -6.23 | 0.126 | 0.201 (inactive) | 0.393 | -2.65 | -3.85 (inactive) | 0.103 (inactive) | 0.199 (inactive)
CCOC(=O)C[C@H]1[C@H](OC(=O)c2ccc(-c3ccccc3)cc2)[C@@H](NC(=O)c2ccc3ccccc3c2)c2cc(OCCCO)ccc2N1C(=O)Cc1ccc(OC)cc1 | 0.339 | -0.461 (inactive) | 0.158 (inactive) | -0.173 (inactive) | -0.501 (inactive) | -0.169 (inactive) | 0.281 (inactive) | 0.454 (inactive) | 0.507 | 0.144 | -0.341 (inactive) | -0.0332 | -0.884 | -1.89 (inactive) | -0.192 (inactive) | 0.0873 (inactive)
COc1ccc([Si](C)(C)[C@@H]2[C@@H](CCn3cc([C@H](O)c4ccccc4)nn3)O[C@]3(C(=O)N(Cc4cccc(N5CCOC5=O)c4)c4ccccc43)[C@H]2C)cc1 | 0.194 | -0.611 (inactive) | -2.91 (inactive) | 0.539 (inactive) | 1.35 (inactive) | 1.98 (inactive) | 1.44 (inactive) | 1.45 (inactive) | -0.424 | -0.102 | 0.672 (inactive) | 0.168 | -2.33 | -2.64 (inactive) | -0.862 (inactive) | 0.0282 (inactive)
COc1cccc(C(=O)O[C@H]2CC[C@]3(C)C4=C(CCC3C2(C)C)[C@]2(C)CC[C@H]([C@H](C)CCCC(C)C)[C@@]2(C)CC4)c1 (stereo partly drawn) | 0.514 | -0.488 (inactive) | 0.697 (inactive) | -2.17 (inactive) | 0.671 (inactive) | -1.62 (inactive) | 0.621 (inactive) | 1.18 (inactive) | 0.815 | 0.132 | -0.019 (inactive) | -0.519 | -0.0127 | -0.87 (inactive) | 0.811 (inactive) | 1.77 (inactive)
O=C1O[C@@H](c2ccccc2)[C@@H](c2ccccc2)N2[C@@H](c3ccc(OCCO)cc3)[C@]3(C(=O)Nc4ccc(C#CC5=CCCCC5)cc43)[C@@H](C(=O)O)[C@H]12 | 0.332 | -0.734 (inactive) | -1.5 (inactive) | -13.5 (active) | 2.07 (inactive) | 1.44 (inactive) | 0.448 (inactive) | 0.0447 (inactive) | -1.43 | 0.104 | 0.383 (inactive) | 0.504 | 0.287 | -3.99 (inactive) | 0.419 (inactive) | 0.542 (inactive)
C=CCNC(=O)[C@H]1[C@@H]2C(=O)O[C@@H](c3ccccc3)[C@@H](c3ccccc3)N2[C@@H](c2ccc(O)cc2)[C@]12C(=O)N(C(=O)OCCOC)c1ccc(C#CCCO)cc12 | -0.37 | -0.385 (inactive) | 0.695 (inactive) | 1.12 (inactive) | 0.104 (inactive) | 0.681 (inactive) | 0.261 (inactive) | 0.69 (inactive) | 0.665 | -0.272 | 0.855 (inactive) | 0.72 | -0.353 | -3.9 (inactive) | -0.537 (inactive) | -0.532 (inactive)
